# Hit rate of the full screen: of about 52,000 compounds, about 4,300 (8.3%) were called active. The full list was thinned out, with actives kept by preference. Values without a mark were called inactive. No stated cut-off is given here; in the data, active means survival mostly below about 52% (no sharp cut-off); inactive means mostly above about 56%.
# System: DeltatarO mutant
# Assay: S. aureus survival, RN4220 and DeltatarO strains – OD600, teichoic acid synthesis inhibitors, primary screen (AID 463173)
# Conditions: S. aureus RN4220 wild type/DeltatarO growth, OD600, 18 h, active compounds read low, screened at 18.75 µg/mL (by protocol)
row,Compound,survival
1,Clc1ccccc1-c1nnc(COc2ccccc2)o1,50%
2,Cc1nnc(N(C)C(=O)Cc2ccc3c(c2)OCO3)s1,73%
3,CC(C)c1ccc(Nc2c(-c3ccco3)nc3ccccn23)cc1,42%
4,CN(C)c1ccc(C(CNC(=O)c2ccccc2Cl)N2CCc3ccccc32)cc1 (centres undefined),37% (active)
5,CCc1ccc(-n2c(=O)c3cccnc3n2CC(=O)NCc2ccc(F)cc2)cc1,94%
6,COc1ccc(C)cc1NC(c1nnc(-c2ccccc2)o1)c1ccc(F)cc1Cl (centres undefined),-3% (active)
7,c1ccc(Nc2nc(N3CCCCC3)nc(N3CCCCC3)n2)cc1,106%
8,COc1c(C)cccc1C(=O)Nc1ccc(Cl)c(-c2nc3cc(C)ccc3o2)c1,6% (active)
9,CC(C)(C)c1ccc(OCC(=O)Nc2c(C(=O)c3ccc(F)cc3)oc3ccccc23)cc1,99%
10,CCc1cccc(NC(=O)c2ccc(NC(=O)N3CCSc4ncccc43)cc2)c1,-1% (active)
11,O=C(c1cc2c(=O)[nH]c3ccccc3c2s1)N1CCN(c2ccc(F)cc2)CC1,51%
12,CC(=O)c1c(C)oc2c1cc(NS(=O)(=O)c1ccc(C(C)(C)C)cc1)c1ccccc12,64%
13,CCCOc1cccc(C2c3c(oc4ccc(F)cc4c3=O)C(=O)N2c2nc(C)c(C(C)=O)s2)c1 (centres undefined),65%
14,CCOc1ccc(NC(=O)c2oc3ccccc3c2NC(=O)c2ccc(OC)cc2OC)cc1,51%
15,COc1cccc(-c2ccc3c(N)c(C(=O)NCc4ccc(Cl)cc4)sc3n2)c1,41% (active)
16,Cc1nn(CC(=O)Nc2cccc(C(F)(F)F)c2)c(=O)c2nn(-c3ccccc3)c(C)c12,75%
17,Cc1nc(-c2ccc(S(=O)(=O)N(C)Cc3ccccc3)cc2)co1,95%
18,Cc1ccc(NC(=O)c2cnc(SCC(=O)N3CCCc4ccccc43)n(C)c2=O)cc1C,85%
19,Cc1nc2nc(SCC(=O)NCc3ccccc3)nn2c(C)c1Cc1ccccc1Cl,147%
20,COC(=O)CC1Oc2ccc(F)cc2-n2cc(-c3ccc(C)cc3)nc21 (centres undefined),91%
21,COc1ccc(NCc2nc3ccccc3n2CCOc2ccc(C)cc2)cc1,17% (active)
22,CCCCCn1c(CCNC(=O)c2cccc(C)c2)nc2ccccc21,32% (active)
23,Cc1cccc(C)c1NC(=O)CCS(=O)(=O)c1cccc2nonc12,74%
24,COc1ccc2oc(=O)c(C(=O)NCc3cccnc3)cc2c1,83%
25,COC(=O)c1cc(S(=O)(=O)N2CCN(c3ccc(OC)cc3)CC2)c[nH]1,73%

row,Compound,survival
1,O=C(CSCc1ccc(F)cc1)N1CCc2c([nH]c3ccccc23)C1c1ccccc1 (centres undefined),101%
2,COC(=O)NCC(c1cccnc1)N1CCN(c2ccc(F)cc2)CC1 (centres undefined),83%
3,CCOC(=O)c1scc(-c2ccc(C)cc2)c1S(=O)(=O)Nc1cc(Cl)ccc1OC,-5% (active)
4,Cc1nn(C)c(C)c1CCNC(=O)Nc1cccc(Cl)c1C,67%
5,CCn1nnc2cc(C(=O)Nc3ccc(OC)cc3)ccc21,102%
6,COc1ccc(-c2cc(C(F)(F)F)nc(SCC(=O)NCc3ccc(F)cc3)n2)cc1,74%
7,CCCOC(=O)c1ccc2c(c1)C(=O)N(c1ccccc1)C2=O,78%
8,Oc1c(C(Nc2ccccn2)c2ccccc2F)ccc2cccnc12 (centres undefined),102%
9,CCc1ccc(NC(=O)c2cc(=O)c3ccc(C)c(C)c3o2)cc1,91%
10,COc1ccc(S(=O)(=O)Nc2cc(-c3cn4ccc(C)cc4n3)ccc2C)cc1OC,62%
11,O=C(COc1ccc2oc3c(c2c1)CCCC3)Nc1ccc(Br)cc1,89%
12,CCc1ccc(-n2nc3cc(C)c(NC(=O)c4ccccc4C)cc3n2)cc1,89%
13,Cc1ccc(NC(=O)Cn2c(=O)ccc3cc(S(=O)(=O)N4CCC(C)CC4)ccc32)cc1C,71%
14,CCCC1(C(=O)OCC)NC(c2ccccc2F)C2C(=O)N(c3ccccc3)C(=O)C21 (centres undefined),88%
15,CC(=O)c1ccc(NC(=O)/C=C/c2ccc(C)o2)cc1,48%
16,CCc1ccc(CNC(=O)c2ccc(-c3nc(CS(=O)(=O)c4ccccc4)c(C)o3)cc2)cc1,54%
17,COc1ccccc1/C=C/c1nc(C#N)c(NC(C)c2ccccc2)o1 (centres undefined),70%
18,Cc1ccccc1OC(=O)c1nc(SCc2ccccc2F)ncc1Cl,107%
19,CC(=O)Nc1ccc(/C=C/c2noc(-c3ccccc3O)n2)cc1,75%
20,COc1ccc(OC)c(NC(=O)c2c(NCc3sccc3C)sc3c2CCCCC3)c1,78%
21,Cc1nnsc1C(=O)Oc1ccc(C(C)C)cc1,89%
22,Cc1ccc2cccc(NC(=O)c3cccc4c(Cl)cccc34)c2n1,63%
23,CCOC(=O)c1c(Nc2ccc(O)cc2)nnc(-c2ccccc2)c1-c1ccccc1,95%
24,COc1ccccc1CNC(=O)C1CCN(c2ncnc3c2nc2n3CCCCC2)CC1,94%

# — PubChem BioAssay AID463173 (ICCB-Longwood Screening Facility, Harvard Medical School, 2010)
